Data reported in the supplement of paper PMC8728848.
The entries come from a sample that favours the strongest signals as a whole.

Assays:
Experiment in all cases: glycan array binding signal (z-score within array); higher = stronger binding
Conditions in all cases: glycan notation: IUPAC condensed, linker removed
[1] = target: Fuc(a1-2)Gal(b1-3)GalNAc(b1-3)Gal
Procedure, shortened: (§1)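 Negative Z-scores can be read as non-binding. The Z-score is calculated within each array and then averaged across arrays of one protein sequence at different concentrations or buffers and across linkers. Arrays, 3228 in all, were curated from the Consortium for Functional Glycomics database and kept only where the protein sequence was available.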

[2] = target: Fuc(a1-2)Gal(b1-3)GlcNAc(b1-3)[Fuc(a1-2)Gal(b1-3)GlcNAc(b1-6)]GalNAc
Procedure, shortened: as §1

[3] = target: Fuc(a1-2)Gal(b1-4)GlcNAc(b1-3)Gal(b1-4)GlcNAc(b1-3)Gal(b1-4)GlcNAc
Procedure, shortened: as §1

[4] = target: Fuc(a1-2)Gal(b1-4)GlcNAc(b1-3)GalNAc
Procedure, shortened: as §1

[5] = target: Fuc(a1-2)[Gal(a1-3)]Gal(b1-3)GlcNAc(b1-2)Man(a1-3)[Fuc(a1-2)[Gal(a1-3)]Gal(b1-3)GlcNAc(b1-2)Man(a1-6)]Man(b1-4)GlcNAc(b1-4)GlcNAc
Procedure, shortened: as §1

[6] = target: Fuc(a1-2)[Gal(a1-3)]Gal(b1-4)GlcNAc(b1-2)Man(a1-3)[Fuc(a1-2)[Gal(a1-3)]Gal(b1-4)GlcNAc(b1-2)Man(a1-6)]Man(b1-4)GlcNAc(b1-4)GlcNAc
Procedure, shortened: as §1

[7] = target: Fuc(a1-2)[Gal(a1-3)]Gal(b1-4)[Fuc(a1-3)]GlcNAc
Procedure, shortened: as §1

[8] = target: Fuc(a1-2)[GalNAc(a1-3)]Gal(b1-3)GlcNAc(b1-6)GalNAc
Procedure, shortened: as §1

[9] = target: Fuc(a1-3)[Gal(b1-4)]GlcNAc(b1-6)GalNAc
Procedure, shortened: as §1

[10] = target: Fuc(a1-3)[Gal3S(b1-4)]GlcNAc
Procedure, shortened: as §1

Fuc(a1-4)GlcNAc = target: Fuc(a1-4)GlcNAc
Procedure, shortened: as §1

Gal(a1-3)Gal(b1-4)Glc = target: Gal(a1-3)Gal(b1-4)Glc
Procedure, shortened: as §1

[11] = target: Gal(a1-3)Gal(b1-4)GlcNAc(b1-6)GalNAc
Procedure, shortened: as §1

Gal(b1-3)Gal(b1-4)GlcNAc = target: Gal(b1-3)Gal(b1-4)GlcNAc
Procedure, shortened: as §1

Gal(b1-3)GalNAc = target: Gal(b1-3)GalNAc
Procedure, shortened: as §1

Gal(b1-3)GalNAc(b1-3)Gal = target: Gal(b1-3)GalNAc(b1-3)Gal
Procedure, shortened: as §1

[12] = target: Gal(b1-3)GlcNAc(b1-2)[Gal(b1-3)GlcNAc(b1-6)]Man(a1-6)[Gal(b1-3)GlcNAc(b1-2)Man(a1-3)]Man(b1-4)GlcNAc(b1-4)GlcNAc
Procedure, shortened: as §1

[13] = target: Gal(b1-3)GlcNAc(b1-3)Gal(b1-4)Glc
Procedure, shortened: as §1

[14] = target: Gal(b1-3)GlcNAc(b1-3)Gal(b1-4)GlcNAc(b1-2)[Gal(b1-3)GlcNAc(b1-3)Gal(b1-4)GlcNAc(b1-6)]Man(a1-6)[Gal(b1-3)GlcNAc(b1-3)Gal(b1-4)GlcNAc(b1-2)Man(a1-3)]Man(b1-4)GlcNAc(b1-4)[Fuc(a1-6)]GlcNAc
Procedure, shortened: as §1

[15] = target: Gal(b1-3)GlcNAc(b1-3)Gal(b1-4)GlcNAc(b1-3)Gal(b1-4)GlcNAc(b1-2)[Gal(b1-3)GlcNAc(b1-3)Gal(b1-4)GlcNAc(b1-3)Gal(b1-4)GlcNAc(b1-6)]Man(a1-6)[Gal(b1-3)GlcNAc(b1-3)Gal(b1-4)GlcNAc(b1-3)Gal(b1-4)GlcNAc(b1-2)Man(a1-3)]Man(b1-4)GlcNAc(b1-4)[Fuc(a1-6)]GlcNAc
Procedure, shortened: as §1

[16] = target: Gal(b1-3)GlcNAc(b1-3)Gal(b1-4)GlcNAc(b1-6)[Gal(b1-3)GlcNAc(b1-3)]Gal(b1-4)Glc
Procedure, shortened: as §1

[17] = target: Gal(b1-3)GlcNAc(b1-3)GalNAc
Procedure, shortened: as §1

[18] = target: Gal(b1-4)GlcNAc(a1-6)Gal(b1-4)GlcNAc
Procedure, shortened: as §1

[19] = target: Gal(b1-4)GlcNAc(b1-2)[Gal(b1-4)GlcNAc(b1-4)]Man(a1-3)[Gal(b1-4)GlcNAc(b1-2)[Gal(b1-4)GlcNAc(b1-6)]Man(a1-6)][GlcNAc(b1-4)]Man(b1-4)GlcNAc(b1-4)GlcNAc
Procedure, shortened: as §1

[20] = target: Gal(b1-4)GlcNAc(b1-2)[Gal(b1-4)GlcNAc(b1-4)]Man(a1-3)[GlcNAc(b1-4)][Gal(b1-4)GlcNAc(b1-2)Man(a1-6)]Man(b1-4)GlcNAc(b1-4)GlcNAc
Procedure, shortened: as §1

[21] = target: Gal(b1-4)GlcNAc(b1-3)Gal(b1-4)GlcNAc(b1-2)[Gal(b1-4)GlcNAc(b1-3)Gal(b1-4)GlcNAc(b1-6)]Man(a1-6)[Gal(b1-4)GlcNAc(b1-3)Gal(b1-4)GlcNAc(b1-2)Man(a1-3)]Man(b1-4)GlcNAc(b1-4)GlcNAc
Procedure, shortened: as §1

[22] = target: Gal(b1-4)GlcNAc(b1-3)Gal(b1-4)GlcNAc(b1-2)[Gal(b1-4)GlcNAc(b1-3)Gal(b1-4)GlcNAc(b1-6)]Man(a1-6)[Gal(b1-4)GlcNAc(b1-3)Gal(b1-4)GlcNAc(b1-2)Man(a1-3)]Man(b1-4)GlcNAc(b1-4)[Fuc(a1-6)]GlcNAc
Procedure, shortened: as §1

[23] = target: Gal(b1-4)GlcNAc(b1-3)Gal(b1-4)GlcNAc(b1-3)Gal(b1-4)GlcNAc(b1-2)[Gal(b1-4)GlcNAc(b1-3)Gal(b1-4)GlcNAc(b1-3)Gal(b1-4)GlcNAc(b1-6)]Man(a1-6)[Gal(b1-4)GlcNAc(b1-3)Gal(b1-4)GlcNAc(b1-3)Gal(b1-4)GlcNAc(b1-2)Man(a1-3)]Man(b1-4)GlcNAc(b1-4)[Fuc(a1-6)]GlcNAc
Procedure, shortened: as §1

[24] = target: Gal(b1-4)GlcNAc(b1-3)Gal(b1-4)GlcNAc(b1-3)Gal(b1-4)GlcNAc(b1-3)Gal(b1-4)GlcNAc(b1-2)Man(a1-3)[Gal(b1-4)GlcNAc(b1-3)Gal(b1-4)GlcNAc(b1-3)Gal(b1-4)GlcNAc(b1-3)Gal(b1-4)GlcNAc(b1-2)Man(a1-6)]Man(b1-4)GlcNAc(b1-4)GlcNAc
Procedure, shortened: as §1

[25] = target: Gal(b1-4)GlcNAc(b1-3)Gal(b1-4)GlcNAc(b1-3)Gal(b1-4)GlcNAc(b1-3)Gal(b1-4)GlcNAc(b1-2)Man(a1-3)[Gal(b1-4)GlcNAc(b1-3)Gal(b1-4)GlcNAc(b1-3)Gal(b1-4)GlcNAc(b1-3)Gal(b1-4)GlcNAc(b1-2)Man(a1-6)]Man(b1-4)GlcNAc(b1-4)[Fuc(a1-6)]GlcNAc
Procedure, shortened: as §1

B1: rMpL (Macrolepiota procera) (protein)
chain: MSTQVSSGRTYKITNVIAGTVIDLSGEDNKSIIGYPYHSGKNQQWTFNWTGKAWTLRSASSGSYLGIEGTPAGGTRLVAVNDPFEWHIWRDEANENAFRIFVPFTNYNLDLSGYGDTTPGTPVQLWWTWEGLHQTWTIDRP
- glycan array binding signal (z-score) [1]: -0.272
- glycan array binding signal (z-score) [2]: -0.078
- glycan array binding signal (z-score) [3]: -0.248
- glycan array binding signal (z-score) [4]: -0.301
- glycan array binding signal (z-score) [5]: -0.259
- glycan array binding signal (z-score) [6]: -0.257
- glycan array binding signal (z-score) [7]: -0.216
- glycan array binding signal (z-score) [8]: -0.353
- glycan array binding signal (z-score) [9]: -0.065
- glycan array binding signal (z-score) [10]: -0.253
- glycan array binding signal (z-score) (Fuc(a1-4)GlcNAc): -0.316
- glycan array binding signal (z-score) (Gal(a1-3)Gal(b1-4)Glc): -0.194
- glycan array binding signal (z-score) [11]: -0.27
- glycan array binding signal (z-score) (Gal(b1-3)Gal(b1-4)GlcNAc): -0.257
- glycan array binding signal (z-score) (Gal(b1-3)GalNAc): -0.273
- glycan array binding signal (z-score) (Gal(b1-3)GalNAc(b1-3)Gal): -0.243
- glycan array binding signal (z-score) [12]: 3.42
- glycan array binding signal (z-score) [13]: 0.808
- glycan array binding signal (z-score) [14]: 2.4
- glycan array binding signal (z-score) [15]: 3.58
- glycan array binding signal (z-score) [16]: 4.17
- glycan array binding signal (z-score) [17]: 0.153
- glycan array binding signal (z-score) [18]: 9.59
- glycan array binding signal (z-score) [19]: 4.13
- glycan array binding signal (z-score) [20]: 1.46
- glycan array binding signal (z-score) [21]: 1.23
- glycan array binding signal (z-score) [22]: 3.75
- glycan array binding signal (z-score) [23]: 4.71
- glycan array binding signal (z-score) [24]: 3.24
- glycan array binding signal (z-score) [25]: 3.33
